The values that follow come from PubChem BioAssay (Tox21).

Each structure is given as a SMILES string. “And” between values parts separate entries of the source, which are not always exact repeats. Equal entries are not always repeated. Inconclusive results are not listed. The source holds several records for some structures; these can differ, active in one and inactive in another. The source made the active and inactive calls. Unless noted, calls come from the whole dose curve.

Assay [1] in a line: Nuclear factor erythroid 2-related factor 2/antioxidant responsive element (Nrf2/ARE) small molecule agonists: qHTS cell viability counter screen in human keratinocytes (AID 1919968; active = well fitted curve in the direction sought with a large enough effect in the repeat runs; an effect the other way counts as inactive or inconclusive; note: nearly all actives have a fitted effect of over 55% in size). The method, boiled down: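 CellTiter-Fluor fluorescence, read 1 h after reagent, gave viability in the same wells as the ARE-luciferase assay. KeratinoSens cells (1,500/well) had 23 h compound exposure at 37 C/5% CO2 following 5 h plating.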
A general note: qHTS replaces the single test concentration by a dilution series.

Assay [2] can be described thus: Nuclear factor erythroid 2-related factor 2/antioxidant responsive element (Nrf2/ARE) small molecule agonists: luciferase reporter gene qHTS assay in human keratinocytes (AID 1919969). Note: nearly all actives have a fitted effect of over 35% in size. Note: potency is the fitted concentration of half-maximal effect.
Assay [3] deals with Gonadotropin-releasing hormone receptor (Homo sapiens) (UniProt P30968). As to the kind of experiment: Human gonadotropin-releasing hormone receptor (GnRHR) small molecule agonists, calcium flux assay in GnRHR-HEK293 cells (AID 1920063). Note: nearly all actives have a fitted effect of over 35% in size. The method, boiled down: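 Agonist mode: compounds at 15 concentrations, in triplicate, went onto calcium dye-loaded GnRHR-HEK293 cells. Intracellular calcium was then followed as 480/540 nm fluorescence at 1 s intervals over 3 min.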
Sequence of Gonadotropin-releasing hormone receptor (Homo sapiens) (P30968 whole entry, looked up): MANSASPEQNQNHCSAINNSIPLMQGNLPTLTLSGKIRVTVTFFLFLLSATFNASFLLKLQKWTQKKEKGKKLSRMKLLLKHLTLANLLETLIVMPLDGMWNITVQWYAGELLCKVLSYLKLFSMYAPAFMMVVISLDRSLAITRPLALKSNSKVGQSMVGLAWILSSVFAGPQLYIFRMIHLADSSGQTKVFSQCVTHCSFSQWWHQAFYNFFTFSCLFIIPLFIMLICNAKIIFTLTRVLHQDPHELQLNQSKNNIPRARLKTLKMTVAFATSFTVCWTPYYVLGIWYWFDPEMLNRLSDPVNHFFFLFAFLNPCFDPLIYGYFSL

In assay [4] the target is KiSS-1 receptor (Homo sapiens) (UniProt Q969F8). The experiment in a line: Human kisspeptin (KISS1R) small molecule agonists, calcium flux assay in KISS1R-HEK293 cells (AID 1920064; active = well fitted curve in the direction sought with a large enough effect in the repeat runs; an effect the other way counts as inactive or inconclusive). The method, boiled down: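 Agonist mode: intracellular calcium rise tracked at 1 s intervals over 3 min (480/540 nm) immediately after compound addition to dye-loaded KISS1R-HEK293 stable cells. Each compound tested at 15 concentrations in triplicate.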
Sequence of KiSS-1 receptor (Homo sapiens) (Q969F8 whole entry, looked up): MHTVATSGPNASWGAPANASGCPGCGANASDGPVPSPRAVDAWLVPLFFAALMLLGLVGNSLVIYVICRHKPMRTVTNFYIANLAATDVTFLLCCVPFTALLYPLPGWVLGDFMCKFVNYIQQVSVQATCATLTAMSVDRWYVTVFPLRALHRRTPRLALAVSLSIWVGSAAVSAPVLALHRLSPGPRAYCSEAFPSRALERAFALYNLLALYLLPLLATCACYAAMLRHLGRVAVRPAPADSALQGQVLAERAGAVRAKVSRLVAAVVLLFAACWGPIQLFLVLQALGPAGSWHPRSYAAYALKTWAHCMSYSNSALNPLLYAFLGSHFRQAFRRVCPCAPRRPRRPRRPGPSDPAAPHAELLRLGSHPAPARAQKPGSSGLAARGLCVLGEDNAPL
(A change in cytosolic calcium serves as a functional read-out for many receptors and channels.)

Assay [5] in a line: G protein-coupled receptor (GPCR) small molecule agonists, calcium flux assay: HEK293 wild type cell line counter screen (AID 1920065). The method, boiled down: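 Calcium flux counter screen: compound added in agonist mode at 15 concentrations in triplicate to dye-loaded parental HEK293 cells. Fluorescence (480/540) read kinetically for 3 min; ATP served as positive control.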

Assay [6] can be described thus: p53 small molecule agonists, cell-based qHTS assay with human liver microsomes: qHTS cell viability counter screen (AID 1963579). Note: nearly all actives have a fitted effect of over 45% in size. The method, boiled down:
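HLM-supplemented (0.5 mg/mL final) and NADPH-supplemented (0.5 mg/mL final) p53RE-bla cultures, 4,000 cells per well, were dosed with compounds in DMSO for 16 h at 37 C; luminescent ATP detection (CellTiter-Glo, 30 min, room temperature) quantified surviving cells.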

Assay [7] in a line: p53 small molecule agonists, cell-based qHTS assay with rat liver microsomes: qHTS cell viability counter screen (AID 1963580). Note: nearly all actives have a fitted effect of over 45% in size. The method, boiled down:
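Luminescent ATP readout (CellTiter-Glo, 30 min at room temperature) reports viability of p53RE-bla HCT-116 cells after 16 h at 37 C with test compounds under metabolic activation by rat liver microsomes and NADPH at 0.5 mg/mL final each.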

A short description of assay [8]: p53 small molecule agonists, cell-based qHTS assay: qHTS cell viability counter screen (AID 1963581). Note: nearly all actives have a fitted effect of over 45% in size. The method, boiled down: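 Counter screen read by CellTiter-Glo luminescence (ATP content, 30 min at room temperature), run in the same wells as the beta-lactamase reporter read. HCT-116 p53RE-bla cells saw compounds for 16 h at 37 C.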
Assay [9] concerns the target 5-hydroxytryptamine receptor 2A (Homo sapiens) (UniProt P28223). As to the kind of experiment: 5-hydroxytryptamine receptor 2A (HTR2A) small molecule antagonists, cell-based qHTS assay (AID 1963586). Note: nearly all actives have a fitted effect of over 45% in size. Note: potency is the fitted concentration of half-maximal effect. The method, boiled down:
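CHO cells stably expressing human HTR2A were plated for 18 h at 37 C, then loaded with calcium dye for 1 h. Compounds were preincubated 5 min at room temperature before DOI (4 nM solution) was added. Kinetic fluorescence was read for 3 min.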

For assay [10] the target is unchanged. As to the kind of experiment: 5-hydroxytryptamine receptor 2A (HTR2A) small molecule agonists, cell-based qHTS assay (AID 1963587). Note: nearly all actives have a fitted effect of over 30% in size. The method, boiled down:
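HTR2A-CHO cells, plated 18 h at 37 C/5% CO2, dye-loaded 1 h at 37 C; compounds in DMSO added by pin tool (agonist mode). Intracellular calcium flux read as kinetic fluorescence on FDSS over 2 min at 1 s intervals.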

For assay [11], the target named is Muscarinic acetylcholine receptor M1 (Homo sapiens) (UniProt P11229). As to the kind of experiment: Cholinergic receptor muscarinic 1 (CHRM1) small molecule antagonists, cell-based qHTS assay (AID 1963588). Note: nearly all actives have a fitted effect of over 40% in size. The method, boiled down: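 Compounds were tested at 15 concentrations in three independent runs. Dye-loaded CHRM1-CHO cells were exposed 5 min at room temperature before stimulation by acetylcholine added at 50nM. Intracellular calcium was read kinetically on FDSS for 3 min.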
Sequence of Muscarinic acetylcholine receptor M1 (Homo sapiens) (P11229 whole entry, looked up): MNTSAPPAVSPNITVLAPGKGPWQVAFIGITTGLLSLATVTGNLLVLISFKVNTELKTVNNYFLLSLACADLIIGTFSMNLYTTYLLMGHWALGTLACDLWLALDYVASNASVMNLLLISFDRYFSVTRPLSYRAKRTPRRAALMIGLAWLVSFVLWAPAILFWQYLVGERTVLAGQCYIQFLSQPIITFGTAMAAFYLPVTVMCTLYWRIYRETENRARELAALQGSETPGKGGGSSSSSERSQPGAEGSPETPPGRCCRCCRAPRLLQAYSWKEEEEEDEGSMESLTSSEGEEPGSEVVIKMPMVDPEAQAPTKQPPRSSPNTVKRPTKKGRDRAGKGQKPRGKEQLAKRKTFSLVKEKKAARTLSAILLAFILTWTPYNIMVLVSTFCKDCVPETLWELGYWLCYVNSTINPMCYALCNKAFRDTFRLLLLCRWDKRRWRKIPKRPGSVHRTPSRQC

Assay [12] is described as follows: cAMP Responsive Elements (CRE) small molecule agonists, cell-based qHTS assay (AID 1963590). The method, boiled down:
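Agonist mode: compound added to CRE-bla HEK 293T cells (2,000/well, 18 h after plating) for 3 h at 37 C/5% CO2. Reporter activity detected via FRET beta-lactamase substrate, 2 h room-temperature loading.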

A short description of assay [13]: cAMP Responsive Elements (CRE) small molecule antagonists, cell-based qHTS assay (AID 1963591; active = well fitted inhibition curve with a large enough effect in the signal ratio in the repeat runs, not every such curve was filed as active; the % refers to the signal ratio). The method, boiled down: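 Antagonist mode: compounds are added alongside the adenylyl cyclase activator NKH477 (0.25 uM final) to CRE-bla HEK293T cells for 3 h. LiveBLAzer FRET substrate, 2 h at room temperature, reports bla expression.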
In assay [14] the target is Beta-2 adrenergic receptor (Homo sapiens) (UniProt P07550). The experiment in a line: Adrenergic beta2 receptor (ADRB2) small molecule agonists, cell-based qHTS assay (AID 1963593).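 Note: CHO cells stably overexpressing human ADRB2.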 The method, boiled down: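 CHO cells stably over-expressing ADRB2 were plated overnight at 37C, then dosed with compounds plus a stimulation mix containing 100uM IBMX and 25uM Ro-20-1724 for 0.5hr at room temperature. cAMP was measured by HTRF competition, 1hr.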
Sequence of Beta-2 adrenergic receptor (Homo sapiens) (P07550 whole entry, looked up): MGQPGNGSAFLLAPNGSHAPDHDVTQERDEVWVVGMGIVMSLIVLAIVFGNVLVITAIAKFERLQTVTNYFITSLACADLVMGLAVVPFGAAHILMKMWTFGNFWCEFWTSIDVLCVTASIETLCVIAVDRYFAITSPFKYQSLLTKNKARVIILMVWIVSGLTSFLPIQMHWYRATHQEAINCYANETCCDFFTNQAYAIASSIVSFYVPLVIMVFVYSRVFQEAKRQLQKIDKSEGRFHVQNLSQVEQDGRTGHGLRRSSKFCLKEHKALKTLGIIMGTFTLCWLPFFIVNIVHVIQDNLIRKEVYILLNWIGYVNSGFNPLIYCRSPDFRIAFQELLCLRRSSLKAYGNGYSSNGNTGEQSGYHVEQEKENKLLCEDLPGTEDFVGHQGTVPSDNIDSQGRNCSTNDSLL

In assay [15] the target is D(2) dopamine receptor (Homo sapiens) (UniProt P14416). As to the kind of experiment: Dopamine D2 receptor (DRD2) small molecule agonists, cell-based qHTS assay (AID 1963594). Note: nearly all actives have a fitted effect of over 35% in size. The method, boiled down:
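HEK293 cells stably expressing DRD2 were cultured 24 h at 37 C, then given Ro20-1724 (0.1 mM final) and compounds for 10 min at room temperature. NKH477 (200nM) was then added for 30 min. cAMP was read by HTRF.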

Assay [16] shares this target. As to the kind of experiment: Dopamine D2 receptor (DRD2) small molecule antagonists, cell-based qHTS assay (AID 1963595; active = well fitted inhibition curve with a large enough effect in the signal ratio in the repeat runs, with a control signal flat; the % refers to the signal ratio). The method, boiled down: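 Readout: HTRF cAMP, cAMP-d2 competing with cellular cAMP for anti-cAMP cryptate, read after 1 h. Cells: DRD2-HEK293. Conditions: 0.1 mM Ro20-1724, 12 nM quinpirole, 200 nM NKH477, 30 min RT.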
For assay [17], the target named is Muscarinic acetylcholine receptor M1 (Homo sapiens) (UniProt P11229). The experiment in a line: Cholinergic receptor muscarinic 1 (CHRM1) small molecule agonists, cell-based qHTS assay (AID 1963589). Note: nearly all actives have a fitted effect of over 35% in size. The method, boiled down:
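Agonist-mode calcium-flux screen: compounds at 15 concentrations, three independent runs, were pin-transferred onto dye-loaded human CHRM1-CHO cells. Fluorescence was then recorded kinetically every second over minutes.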

For assay [18], the target named is Beta-2 adrenergic receptor (Homo sapiens) (UniProt P07550). The experiment in a line: Adrenergic beta2 receptor (ADRB2) small molecule antagonists, cell-based qHTS assay (AID 1963592). Note: series mostly up to about 92 µM; nearly all actives have a fitted effect of over 50% in size. The method, boiled down: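 Assay format: CHO-ADRB2 cells, 18-20hr seeding at 37C/5% CO2, then compound plus 1nM isoproterenol agonist mix for 0.5hr RT. Homogeneous time-resolved fluorescence cAMP detection after 1hr, expressed as 665/615 nm ratio.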

Sequence of 5-hydroxytryptamine receptor 2A (Homo sapiens) (P28223 whole entry, looked up): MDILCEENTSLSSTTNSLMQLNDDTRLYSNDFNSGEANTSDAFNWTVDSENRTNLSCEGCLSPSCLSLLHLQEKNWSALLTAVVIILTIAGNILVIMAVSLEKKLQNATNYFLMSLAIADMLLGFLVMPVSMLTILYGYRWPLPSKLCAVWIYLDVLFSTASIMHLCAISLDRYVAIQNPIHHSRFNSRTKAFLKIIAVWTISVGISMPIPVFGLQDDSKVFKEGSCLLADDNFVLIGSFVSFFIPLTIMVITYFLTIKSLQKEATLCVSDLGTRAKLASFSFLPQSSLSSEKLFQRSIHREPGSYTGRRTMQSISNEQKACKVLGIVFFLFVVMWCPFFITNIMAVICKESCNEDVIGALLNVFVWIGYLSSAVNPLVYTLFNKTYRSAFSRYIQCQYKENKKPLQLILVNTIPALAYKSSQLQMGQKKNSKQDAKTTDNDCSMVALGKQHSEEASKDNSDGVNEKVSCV
Sequence of D(2) dopamine receptor (Homo sapiens) (P14416 whole entry, looked up): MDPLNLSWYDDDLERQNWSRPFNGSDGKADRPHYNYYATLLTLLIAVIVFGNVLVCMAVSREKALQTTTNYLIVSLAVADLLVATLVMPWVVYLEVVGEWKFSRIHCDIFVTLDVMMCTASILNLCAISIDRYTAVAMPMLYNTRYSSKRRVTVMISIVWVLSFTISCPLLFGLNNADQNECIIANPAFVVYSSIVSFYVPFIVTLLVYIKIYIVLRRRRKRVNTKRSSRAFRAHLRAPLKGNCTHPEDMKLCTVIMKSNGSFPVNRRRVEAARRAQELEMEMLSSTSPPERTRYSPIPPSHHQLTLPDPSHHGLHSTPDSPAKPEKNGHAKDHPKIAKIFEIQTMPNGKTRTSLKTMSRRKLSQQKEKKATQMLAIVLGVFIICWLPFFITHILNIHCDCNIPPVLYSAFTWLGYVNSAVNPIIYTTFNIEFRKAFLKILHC

`COc1ccc2nc(N)sc2c1`: the Potency result in [1], in [3], in [4], in [5], in [6] and in [7] was “inactive” each time. The Potency entry in [8], in [9], in assay [10], in assay [11], in assay [12] and in [13] was “inactive” in each case. In addition, the Potency entry in assay [14], in assay [15] and in assay [16] was “inactive” each time. Also, the Potency result in assay [2] is “inactive and 54.5 µM (active)”.
Consider `COc1ccc(N)c(C)c1`, for which the Potency entry in [1], in assay [2], in assay [3], in [4], in assay [5] and in assay [6] was “inactive” each time. Moreover, the Potency entry in assay [7], in assay [8], in assay [9], in [10], in [11] and in [17] was “inactive” in each case. Further, the Potency result in assay [12], in assay [13], in assay [18], in assay [14], in assay [15] and in assay [16] was “inactive” in each case.
In the case of `O=C(O)c1ccccc1C(c1ccc(O)cc1)c1ccc(O)cc1`, the Potency entry in assay [1], in assay [2], in [3], in assay [4], in assay [5] and in assay [6] was “inactive” throughout. In addition, the Potency result in assay [7], in assay [8], in [9], in assay [10], in [11] and in [17] was “inactive” each time. Further, the Potency result in assay [12], in [13], in [18] and in assay [15] was “inactive” in each case.
Regarding `CC(=O)OC1CC(C)OC(C)O1` (stereo unspecified), the Potency result in assay [1], in assay [2], in [3], in assay [4], in [5] and in assay [6] was “inactive” throughout. The Potency result in assay [7], in assay [8], in assay [9], in assay [10], in assay [17] and in [12] was “inactive” in each case. For the same compound, the Potency result in [13], in assay [18], in assay [14] and in [16] was “inactive” each time.
As for `CCc1ccccc1O`, the Potency result in assay [1], in [3], in [4], in assay [5], in assay [6] and in assay [7] was “inactive” in each case. In addition, the Potency entry in assay [8], in [9], in assay [10], in assay [11], in assay [17] and in assay [12] was “inactive” in each case. In addition, the Potency result in assay [13], in assay [18], in assay [14], in assay [15] and in assay [16] was “inactive” throughout. The Potency in [2] was 60.8 µM (active) and inactive.
In the case of `CN1Cc2c(N)cccc2C(c2ccccc2)C1` (stereo unspecified), the Potency entry in [1], in [2], in assay [3], in assay [4], in assay [5] and in [6] was “inactive” in each case. Besides, the Potency entry in [7], in assay [8], in assay [10], in [11], in assay [17] and in assay [13] was “inactive” throughout. The Potency entry in [18], in [14], in assay [15] and in assay [16] was “inactive” each time. Besides, the Potency in assay [9] was 14.9 µM (active).
